Assay outcomes: PubChem BioAssay, National Center for Advancing Translational Sciences (NCATS)
Rows were chosen to be rich in hits. Some 15% of all compounds tested hit in one or more screens of this group.
Sm TGR block: inhibitors of Schistosoma mansoni thioredoxin glutathione reductase; Potency, µM (series often up to 114 µM), for inactives: at the highest dose activity change, negative = inhibition, most hits filed as inhibitors; purified TGR, DTNB reduction, TNB absorbance 405 nm; Q962Y6; actives 3% (n = 360,000); AID 485364; also: potency is read from the fitted curve at half-maximal effect; % is scaled to controls: 0 for no effect and ±100 for the full control effect; nearly all actives have a fitted effect of over 60% in size
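TGR 20 nM + NADPH 100 uM (dispensed conc.), cpd preinc 15 min RT; start with NADPH (500 uM addition) then DTNB (15 mM addition). Kinetic TNB absorbance, 405 nm filter. Four-parameter Hill fit across titration.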
SARS PLpro yeast: SARS-CoV PLP inhibition in yeast; S. cerevisiae expressing SARS-CoV PLpro, growth rescue; Potency, µM (doses to about 32.9 µM), without a hit: at the top dose activity, positive = growth rescue, usual class: activators; actives 0.19% (n = 330,000); AID 485353; calls by dose curve; also: potency is read from the fitted curve at half-maximal effect; 0% is about no effect; nearly all actives have a fitted effect of over 55% in size
HCV inh: HCV inhibition | Potency, µM (highest dose often 41.8 µM), for inactives: top-dose activity change, negative = inhibition, hits mostly inhibitors | actives 3.4% (n = 340,000) | Huh7.5.1 HCVcc-Cre infection, luciferase reporter, 44 h | AID 651820; also: potency is read from the fitted curve at half-maximal effect; % is scaled to controls: 0 for no effect and ±100 for the full control effect
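Cells seeded at 1,000/well and cultured 4 h, then compounds added followed by HCVcc-Cre virus (~0.5 moi). After 44 h further culture, luciferase substrate was added, plates held 15 min at room temperature, and luminescence read for 15 sec.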
Pf growth 48h: P. falciparum growth inhibition at 48 hours (one generation) | P. falciparum luciferase growth in erythrocytes, 48 h | Potency, µM (top dose mostly 28.7 µM), for inactives: at the highest dose activity change, negative = inhibition, usual class: inhibitors | actives 5.9% (n = 310,000) | AID 504832; also: potency is read from the fitted curve at half-maximal effect; % is scaled to controls: 0 for no effect and ±100 for the full control effect
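Luciferase-expressing parasites in RBCs, 2% Hct / 0.1% parasitemia final; RPMI 1640 + 0.5% Albumax; 37 C, 5% CO2, one generation; luminescence read-out, lower signal = inhibition.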
Pf growth 96h: P. falciparum growth inhibition at 96 hours; P. falciparum luciferase reporter growth, 96 h; Potency, µM (doses to about 28.7 µM), for inactives: top-dose activity change, negative = inhibition, actives largely listed as inhibitors; actives 6.9% (n = 320,000); also: potency is read from the fitted curve at half-maximal effect; % is scaled to controls: 0 for no effect and ±100 for the full control effect
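Two parasite generations (96 h, 37 C, 5% CO2) of compound exposure in infected erythrocytes (0.05% parasitemia, 2% hematocrit). Luciferase-reporter P. falciparum; decreased luminescence indicates inhibited growth, aimed at apicoplast-acting delayed death.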
HCMV inh: human cytomegalovirus inhibition; activity change, negative = inhibition, % at 57.5 µM; actives 4.5% (n = 410,000); HFF cells, HCMV-luciferase reporter, 72 h; stronger effect = lower value; in the data active = activity change below about -60%; inconclusive = no clear call, values can overlap the other calls; inactive = above about -39%; also: % is scaled to controls: 0 for no effect and ±100 for the full control effect
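Luciferase read-out from HCMV-luciferase-infected HFFs (MOI 1 PFU/cell) 72 h post infection at 37C; compounds added after 16 h cell attachment; activity normalized between buffer-only basal and Salinomycin (10uM) inhibitor controls.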
* marks the source's active call; other numbers are inactive results; ? = inconclusive; / = no result given; [ ] = another dose, or the depositor's remark. Unless noted, calls follow the shape of the dose curve; as a rule, active = well fitted curve in the direction sought with a large enough effect; inconclusive = small, poorly fitted or top-dose-only effect, or another doubt; inactive = no such curve, though single readings can be large; an effect the other way counts as inactive or inconclusive.

SMILES | Sm TGR block | SARS PLpro yeast | HCV inh | Pf growth 48h | Pf growth 96h | HCMV inh
O=C(Nc1ccc2c(c1)OCO2)c1ccc(Cl)cc1Cl | -22% | 1% | -22% | ? | ? | 108
O=C(Cc1ccc(Cl)cc1)NCC(c1cccs1)S(=O)(=O)c1ccccc1 (configuration not stated) | 8% | / | / | / | / | -16
N=C1C(c2ccccc2)=C(O)CN1c1cccc2ccccc12 | 0% | 3% | -7% | -21% | -15% | -32
COc1ccccc1CN1CCN(Cc2nc(-c3cccs3)no2)CC1 | -20% | 0% | 8% | 17% | 5.9µM* | 5
Cc1cccc(C)c1NC(=O)C1CCCN1C(=O)NCc1ccccc1 (configuration not stated) | 10% | -4% | -2% | 0% | ? | 22
O=C(Cn1cc(Cl)ccc1=O)c1ccc(Cl)cc1 | 3% | 4% | -15% | 3% | 46% | -37
CCOC(=O)c1cc(CC)sc1NC(=O)c1ccc([N+](=O)[O-])c(N2CCOCC2)c1 | -14% | 3% | -2% | 27% | ? | 56
O=C(c1cc(F)c(F)cc1Cl)N1CCN(S(=O)(=O)c2cccs2)CC1 | 0% | -11% | -5% | -23% | 2% | -4
CCOc1ccccc1C(=O)Nc1cnn(Cc2ccc(F)cc2)c1 | 2% | 9% | ? | 9% | -28% | -63*
CC1CCN(CC(=O)Nc2cccc(C(=O)Nc3cccc(C(F)(F)F)c3)c2)CC1 | 0% | -4% | 22µM* | 1.3µM* | 0.93µM* | -8
C[C@]12CC[C@H](O)C[C@H]1CC[C@@H]1[C@@H]2CC[C@]2(C)[C@@H](C3=CC(=O)OC3)CC[C@]12O | -2% | / | 2µM* | -10% | -1% | -97*
O=C(NCC(c1ccco1)N1CCCC1)c1cn(-c2ccccc2)nc1-c1ccc(F)cc1 (configuration not stated) | 18% | 3% | ? | ? | 8.3µM* | -14
Cc1cccc(OCCSc2nncn2C)c1 | -1% | 1% | -16% | 65% | -8% | 135
O=C(C=Cc1ccccc1)c1ccc([N+](=O)[O-])cc1 | / | / | 5% | / | / | 2
CCN(CC)CCNC(=O)c1ccc(NC(=O)/C=C/c2ccc3ccccc3n2)cc1 | 8% | 4% | -40% | 9% | -29% | /
CC(C)=CC(=O)OCC(=O)Nc1ccc(F)cc1Cl | 14%[11.4 µM] | 1% | 4% | / | 56% | -29
Cc1cccc(C(=O)NCC(c2ccc3c(c2)OCO3)N2CCOCC2)c1 (configuration not stated) | 25µM* | / | / | / | / | 0
O=C(Cc1ccc([N+](=O)[O-])cc1)Nc1ccc(Cl)cc1 | 5% | -2% | 22% | 10µM* | 4% | -14
Cn1cc(C(=O)N2CCc3ccccc32)cn1 | -7% | 7% | -5% | 97% | 85% | 166
COc1cccc([C@@H]2Oc3ccc(Br)cc3C(=O)[C@H]2OC(=O)NC2CCCC2)c1 | 2% | 5% | -28%[8.37 µM] | -6% | -27% | /
CC(C)(C)c1ccc(S(=O)(=O)N2CCN(Cc3cc4c(cc3O)OCO4)CC2)cc1 | 2.8µM* | -1% | -12% | -30% | -29% | -23
Oc1ccccc1C1N=C(c2ccccc2)NC(c2ccccc2)=N1 | 1% | -14% | -8% | / | 1.7µM* | -9
